Screen size: about 31,000 sequences; about 1,400 (4.5%) were called active.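 The calls were made as follows: active = median seed-adjusted z-score above 1 or below -1; inactive = the rest.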 The entries come from a sample that favours actives as a whole.
Assay: Novel Modifiers of Survival Motor Neuron (SMN) Protein: Gene Identification via Genome-wide siRNA Screen;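 also: luminescence tracks full-length SMN protein made from the SMN2 reporter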
Conditions: HEK293T SMN2-luciferase reporter, siRNA knockdown, 72 h; actives lie on both sides
Method in brief: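 Steps: spot 1 pmol siRNA, add Lipofectamine RNAiMax in serum-free DMEM, seed HEK293T SMN2–luciferase reporter cells; incubate 72 h at 37 °C; add ONE-Glo; normalize luminescence to control siRNA, log10, MAD. Candidates: |MAD| > 1.0.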

Sequence | median seed-adjusted z-score
CCUUCGACCUCAAGAGACATT against OVOL1 | -0.0414 (inactive)
GACCGUACGAGGCAAGUAATT against PAX1 | -0.111 (inactive)
GUCACGUCUUGAUACCUCUTT against ACAD8 | 1.06 (active)
CGAUGUAUGACGAGGAAAATT against BTNL3 | 0 (inactive)
CGCCUUGAAUGGGAGCAAATT against C2 | -0.0549 (inactive)
CGUAUAGUCAAAGCUCAAATT against ZNF24 | 0.388 (inactive)
AAGGCUACUUAACAAAGGATT against S100A10 | 0.366 (inactive)
GCUGGUUAGGAACCGCUCATT against ZNF579 | -0.0604 (inactive)
GCACCAACCUGACCUGUCATT against CD33 | -0.355 (inactive)
GCUAAGAGCUUCGUGCUGATT against LGALS1 | 0.033 (inactive)
GCUAACCACUUGGAAGAUATT against PRMT7 | 0.204 (inactive)
GCCCAUGUCCCAAAUCACATT against PDE4A | -0.147 (inactive)
GAUGGGACAUCGUUGCUCATT against OASL | 1.02 (active)
CAGAGACCCUUGAUAAACUTT against PIK3AP1 | 0.0678 (inactive)
UGUUGUACCUCUAAUGUCATT against GPR172B | 0.184 (inactive)
GAUUUCUAGGCAUCCCGUATT against ARSA | 0.0938 (inactive)
GGAUUCCAAUCUUAGCUUUTT against RLN1 | 0.0637 (inactive)
GGAUGUAUGACAUCUGUAATT against STC1 | -1.36 (active)
GCAAGACCGUGAGACAACUTT against SENP7 | 0.547 (inactive)
GGAGCUACUUUGACUCACUTT against KCNK13 | -0.0924 (inactive)
GGACUUUGACAAGAACAGUTT against CYP1A2 | 0 (inactive)
GGACAGUAGUGUGCAACGATT against LRIT1 | -0.611 (inactive)
CCUGCAAGCUGUCAACUUUTT against PRKACA | -0.137 (inactive)

Sequence | median seed-adjusted z-score
CCAAGACUCCAACCAUUUUTT against IKZF4 | -0.426 (inactive)
GGCUCGAGAUUUAUACGAUTT against HECTD1 | -0.0588 (inactive)
GGCAACAACUGGAUCUGAATT against PIGZ | 0.74 (inactive)
CAUCAAGCCUCAUCUAAUATT against CHD1 | -1.03 (active)
CUGCUGUUGUUACUACCCATT against USF1 | 0.16 (inactive)
GUUUGUGACUGUAACCAUUTT against CTBP1 | 0.105 (inactive)
GGUGGUGAAUGAAGGUUCATT against HINT1 | 0.873 (inactive)
CUAUCACUGUCUCAAGUCATT against ITGA10 | 0.378 (inactive)
GGGCGGUCAUGGUUUUGAATT against CHST13 | -0.447 (inactive)
CAGAUUACGUUUAUAAGAATT against ZNF274 | 0.452 (inactive)
GGACCGGAGCAGUAUAGAATT against TRIM37 | -0.108 (inactive)
AACUUGUCGCUGCCCAAUATT against ABCA2 | -1.18 (active)
CGUGUUAGUGAAUAAAGUATT against ZNF771 | 0.108 (inactive)
GAGAUGCGCAAAUUCACUCTT against IP6K2 | -0.193 (inactive)
GAGUAUUCUGAGUACAUGATT against ZFP42 | -0.537 (inactive)
CUUUGUCUAUGUCACCAUUTT against IMP5 | 0.559 (inactive)
CCCAUUCCCUGUGCUCCAATT against CARD10 | -0.929 (inactive)
GCUAUGUCAUCACUACCAATT against KCNAB3 | 0.0697 (inactive)
CGGACCCGCUGAGACAUUATT against HOXB6 | -0.168 (inactive)
CUACCAGGAUGUUGAUAAATT against ZNF761 | 0.291 (inactive)
GCAGAACUGCUGCUACAGATT against ANKZF1 | 0.176 (inactive)
GGAAAGAACUACCUCCUGATT against TREH | 0.396 (inactive)
CGUUAUCUUCAUCACCUAUTT against ABCC10 | -1.56 (active)

Sequence | median seed-adjusted z-score
CACUCACACCAACCUGUGATT against GNG13 | -0.516 (inactive)
CCAUCCUUAGAGUUCCUUATT against SLC23A3 | -0.254 (inactive)
CUACUGGAGCAACACUGUATT against NDUFA4 | 0 (inactive)
AGAUGUACAUCCUCGUGCATT against ELFN2 | -0.0888 (inactive)
GGAGAUUAGCAAGACCAUUTT against HOXC10 | 0.000966 (inactive)
CCCUACCAACAUUAAGUAUTT against CLDN7 | 0.0208 (inactive)
GGAUGGAAGAUAGCUUGAATT against CPEB4 | -0.53 (inactive)
GGAAAAUCAUCUUAUCAGATT against TEAD1 | 1.31 (active)
GGAUUAAUCCACGAAUUGATT against EGF | 0.00831 (inactive)
GGAUGCACUUCUAAACUCATT against AKR1D1 | 0.211 (inactive)
GCCUUGCUGUUAAAGGGCATT against PARP2 | -0.366 (inactive)
GCAUCGACAUGUCCUGGGATT against PUF60 | 2.26 (active)
GCAUCGGGAAUAAAAUUUATT against LSM2 | -1.48 (active)
GCAGAUCACAUGAAGAGAATT against DHX38 | -0.723 (inactive)
CCACUGUCCUGUUUGAGAUTT against FKBP6 | -1.12 (active)
CAUCCAAGAUUAUAGUGGATT against PNLIP | 0.385 (inactive)
CUACAUCAAGAAGACAUAUTT against ABHD2 | -1.21 (active)
CCCUCUAACUGCUCGGAUATT against DNASE2 | -1.23 (active)
CGAAUUCAGGUCAACAAUATT against TRERF1 | -0.0952 (inactive)
AGGCCUAUAUUGAAGGAGATT against DGKG | 0.227 (inactive)
GCAAGUGACUGCUAUCAAUTT against GRIA2 | -1.02 (active)
GCAACUACGUGACUCGCUATT against SMUG1 | -1.38 (active)
CCAUCUCUACCGACGAAGATT against ARHGEF1 | -0.0658 (inactive)

Source: PubChem BioAssay AID1347426 (Functional Genomics Laboratory (NCATS/FGL), 2020)
